For 38 compounds, viability results are on record in PubChem BioAssay.

By viability is commonly meant a read-out of living cells in per cent, often relative to untreated cells.

Each structure is given as a SMILES string. Inconclusive results are not listed. Values without a mark were called inactive. The source made the active and inactive calls.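 How the source made its calls: active means cell viability at or below a set limit in both duplicate runs, the limit being the all-compound median minus 4 SD (cut at about 23% in these data, passing the limit was not always enough); inconclusive means no clear call, values can overlap the other calls; inactive means the rest.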

This experiment in a line: growth suppression of beta-catenin knockout HCT116, pilot screen, human colon tumor cells (AID 823).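 Further: 0% = wells killed by 20 µM Hyamine and 100% = untreated DMSO cell wells.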 The settings on record: CellTiter-Glo, 60 h, at 10 µM, hits give low values. In general terms: ATP-based viability assays read luminescence as a measure of living cells.
As to `CN(C)c1ccc(NC(=O)Cn2cc3c(n2)CCCC3)cc1`, the viability was 64.2%.

For the compound `CCOC(=O)c1cc(NC(=O)SCC(=O)O)c(C)nc1C`, the viability was 96.1%.

For the compound `Cc1nc2ccccc2c2oc(C(=O)NCC3COc4ccccc4O3)cc12` (stereo not drawn), the viability was 61.2%.

For the compound `O=C(CS(=O)(=O)c1cn(Cc2ccc(F)cc2)c2ccccc12)N1CCCCC1`, the viability was 82.4%.

Consider `Cc1ccc(C2c3c(oc4ccccc4c3=O)C(=O)N2c2nnc(C(C)C)s2)o1` (stereo not drawn), for which the viability is 104%.

`Cc1cc(C)c2c(=O)n(CC(=O)NCCCN3CCN(c4ccccc4F)CC3)sc2n1`: the viability was 3.95% (active).

Regarding `COc1ccccc1S(=O)(=O)Cc1ccc(C(=O)NCCN2CCCCCC2)o1`, the viability was 104%.

In the case of `COc1ccc(C2C(C(=O)Nc3cccnc3)=C(C)Nc3nc(-c4cccs4)nn32)cc1OC` (stereo not drawn), the viability is 106%.

In the case of `Cc1cc(=O)oc2cc(OCC#N)ccc12`, the viability was 106%.

Take `CC1=C(C(N)=O)C(c2ccccn2)n2nc(SCc3ccccc3)nc2N1` (stereo not drawn): the viability is 102%.

In the case of `OC1(c2cccc(C(F)(F)F)c2)CCN(c2ccc(-c3ccccc3)nn2)CC1`, the viability was 10.7% (active).

For the compound `CCOC(=O)CSC1=C(C#N)C(c2ccc(C)o2)CC(=O)N1` (stereo not drawn), the viability is 13.7% (active).

Take `O=C(Nc1nc2c(s1)CCCC2)C1COc2ccccc2O1` (stereo not drawn): the viability was 90.3%.

Take `Cc1ccccc1Cn1nc(C)c(NC(=O)c2noc3c2CCc2ccccc2-3)c1C`: the viability is 79.5%.

As for `O=C(C1CC1)N1CCc2cc(Br)cc(S(=O)(=O)N3CCOCC3)c21`, the viability is 91.9%.

Consider `C/C=C/COC(=O)c1[nH]c2c(c1C)C(=O)CC(c1ccco1)C2` (stereo not drawn), for which the viability is 16.6% (active).

Regarding `Cc1ccc2nc(NC(=O)Cn3cc4c(n3)CCCCC4)sc2c1`, the viability was 98.2%.

For the compound `Cn1c(=O)oc2cc(S(=O)(=O)N3CCN(c4ccccn4)CC3)ccc21`, the viability was 66%.

For the compound `Cc1cccc(N(CC(=O)N2CCCC2)S(=O)(=O)c2ccccc2)c1C`, the viability was 93.9%.

For `CC(Sc1n[nH]c(=O)[nH]c1=O)C(=O)OCc1ccccc1` (stereo not drawn), the viability was 103%.

Regarding `O=C(Nc1ccncc1)c1cc2ccccc2o1`, the viability was 95.7%.

For `CCOc1ccccc1NC(=O)C1CCCN(S(=O)(=O)c2cccc3cccnc23)C1` (stereo not drawn), the viability is 76.2%.

As to `O=C(Nc1nc(-c2ccncc2)cs1)C1COc2ccccc2O1` (stereo not drawn), the viability was 85.3%.

With `CC(C)C(CO)NC(=O)CC(=O)NC(CO)C(C)C` (stereo not drawn), the viability is 105%.

Turning to `C(=N\n1cnnc1)/c1cccc(OCCOc2ccccc2)c1`, the viability was 89%.

For the compound `C/C=C/COC(=O)c1[nH]c2c(c1C)C(=O)CC(c1ccc(N(C)C)cc1)C2` (stereo not drawn), the viability was 60.6%.

`Cc1ccc(C)c(N2CCN(CCCNC(=O)Cn3cc4c(n3)CCC(C)C4)CC2)c1` (stereo not drawn): the viability is 1.61% (active).

Turning to `CCOC(=O)c1ccc(N=c2sc(C(=O)OC)cc(=O)n2Cc2ccco2)cc1`, the viability was 5.04% (active).

Regarding `Cc1ccccc1-c1nc(CN2CCC(C(=O)NC3CCN(Cc4ccccc4)CC3)CC2)c(C)o1`, the viability was 6.4% (active).

For `CC(=O)n1cc(-c2ccncc2)c2ccccc21`, the viability is 86.7%.

Regarding `C/C=C/CSc1nc2c(c(=O)[nH]c(=O)n2C)n1Cc1ccc(C)cc1`, the viability was 84.4%.

As for `O=C(NCCN1C(=O)C2C3C=CC(C3)C2C1=O)Nc1ccccn1` (stereo not drawn), the viability was 107%.

On to `CC1CCCCN1S(=O)(=O)c1ccc(NC(=O)c2cccs2)cc1` (stereo not drawn), for which the viability was 76.2%.

In the case of `CCOc1ccc(N(CC(=O)Nc2cccc(OC)c2)S(=O)(=O)c2c(C)noc2C)cc1`, the viability is 71.8%.

As to `CCOC(=O)N1CCN(C(=O)CN(C2CCCCC2)S(=O)(=O)c2ccc(F)cc2)CC1`, the viability was 99.8%.

Consider `COc1cccc(-c2nc(CS(=O)(=O)CC(=O)Nc3cc(C)ccc3C)c(C)o2)c1`, for which the viability is 98.4%.

On to `Cc1cc(=O)oc2c1ccc1oc(/C(=N/O)c3ccccc3)c(C)c12`, for which the viability was 80.8%.

As to `Cc1cc(/C=N/n2cnnc2)c(C)n1-c1cccc(Cl)c1`, the viability was 83.7%.
